# In PubChem BioAssay (NCI):
# About 79,000 compounds went through this panel and 15% of them were active in at least one assay; those are over-represented in the sample as a whole. A number with no mark means an inactive call. Calls of active or inactive are those of the source. No stated cut-off is given here; in the data, active means growth inhibition above about 70%; inactive means the rest.
# Key:
# [1] = NCI Yeast Anticancer Drug Screen. Data for the rad50 strain (AID 155);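 further: 0% = growth of vehicle-only cultures of the same strain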; details: S. cerevisiae rad50 strain growth inhibition, hits give high values
# Summary of the method: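 Compounds were tested on a yeast strain with an engineered DNA damage repair alteration; the reported value is growth inhibition normalised to vehicle treatment.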
# [2] = NCI Yeast Anticancer Drug Screen. Data for the mec2-1 strain (AID 157); details: S. cerevisiae mec2-1 strain, hits give high values
# Summary of the method: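 Using mec2-1 yeast: add compound, measure growth, express inhibition versus vehicle-treated cultures.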
# [3] = NCI Yeast Anticancer Drug Screen. Data for the sgs1 mgt1 strain (AID 161);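 further: 0% = growth of cultures given vehicle only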; details: S. cerevisiae sgs1 mgt1 strain, hits give high values
# Summary of the method: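 Compounds are added to genetically altered yeast, and growth is compared with cultures given vehicle alone to give percent inhibition.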
# [4] = NCI Yeast Anticancer Drug Screen. Data for the cln2 rad14 strain (AID 165);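 further: 0% = growth equal to vehicle treated cultures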; details: S. cerevisiae cln2 rad14 strain, hits give high values
# Summary of the method: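 Yeast strain cln2 rad14, bearing defects in cell cycle control and DNA repair, serves as the test system; values reflect growth inhibition compared with vehicle.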
# [5] = NCI Yeast Anticancer Drug Screen. Data for the bub3 strain (AID 167); details: S. cerevisiae bub3 mutant strain, hits give high values
# Summary of the method: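 Growth of a checkpoint-deficient yeast mutant is measured after compound exposure. Values represent inhibition relative to vehicle.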
# [6] = NCI Yeast Anticancer Drug Screen. Data for the mlh1 rad18 strain (AID 175); details: S. cerevisiae mlh1 rad18 strain growth inhibition, hits give high values
# Summary of the method: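 Steps: expose repair-defective yeast to compound; measure growth; express inhibition against vehicle-treated controls.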
# [7] = at 5.0 µM (retest, dose inferred, filed as 0.5)
# [8] = at 50.0 µM (retest, dose inferred, filed as 5.0)
SMILES,"growth inhibition [1, 7]","growth inhibition [1, 8]",growth inhibition ([1]; at 50.0 µM),"growth inhibition [2, 7] [%]","growth inhibition [2, 8]",growth inhibition ([2]; at 50.0 µM),"growth inhibition [3, 7]","growth inhibition [3, 8]",growth inhibition ([3]; at 50.0 µM),"growth inhibition [4, 7] [%]","growth inhibition [4, 8]",growth inhibition ([4]; at 50.0 µM),"growth inhibition [5, 7]","growth inhibition [5, 8]",growth inhibition ([5]; at 50.0 µM),"growth inhibition [6, 7]","growth inhibition [6, 8]",growth inhibition ([6]; at 50.0 µM)
Oc1ccc(-c2ccccc2)cc1O,23%,99% (active),76.1% (active),13,100% (active),82% (active),12%,99% (active),89% (active),-3,99% (active),1.55%,-6%,99% (active),46.5%,27%,99% (active),81.4% (active)
c1ccc2c(c1)CCN2CCc1c[nH]c2ccccc12,0%,12%,89.6% (active),-5,-12%,91.8% (active),-10%,3%,89.8% (active),23,31%,89.8% (active),-26%,43%,89.3% (active),-14%,21%,88.5% (active)
COc1ccc2nc3cc(Cl)ccc3c(Nc3nccs3)c2c1,14%,90% (active),95.1% (active),12,93% (active),70% (active),13%,90% (active),94.4% (active),9,87% (active),58.5%,6%,96% (active),94.5% (active),6%,94% (active),88.2% (active)
N#Cc1cc2c(cc1Cl)Sc1nccn1S2(=O)=O,5%,36%,28.4%,6,52%,34.7%,19%,63%,43.7%,-1,17%,39.2%,10%,90% (active),76.7% (active),2%,62%,64%
Nc1cc(Cl)ccc1SSc1ccc(Cl)cc1N,11%,58%,49%,67,90% (active),32.5%,46%,65%,48.6%,22,39%,-74.8%,58%,98% (active),50.6%,35%,51%,73.3% (active)
COC(=O)CCCCC(=O)N(C(C)C)C(C)C,4%,-10%,-8.6%,-5,-1%,-14.4%,-11%,-11%,-19.8%,-2,11%,76.3% (active),2%,4%,-3.5%,5%,-5%,19.1%
[Cl][Sn]1([Cl])[CH2]CC[CH2][Sn]([Cl])([Cl])[CH2]CC[CH2][Sn]([Cl])([Cl])[CH2]CC[CH2][Sn]([Cl])([Cl])[CH2]CC[CH2]1,-20%,57%,54.3%,-19,63%,83.3% (active),-3%,66%,87.5% (active),-6,47%,69.6%,-9%,66%,70.9% (active),-2%,83% (active),94% (active)
Cn1c(=O)[nH]c2nnc(-c3ccccc3)nc2c1=O,7%,89% (active),56.6%,6,92% (active),29.2%,38%,92% (active),61.5%,-3,89% (active),-13.7%,8%,93% (active),33.4%,13%,90% (active),68.1%
Nc1nccc2c1ncn2C1C=C(CO)C(O)C1O (centres undefined),15%,67%,38.5%,3,90% (active),45.4%,6%,80% (active),54.5%,0,26%,57.5%,21%,94% (active),57.1%,18%,89% (active),-8.5%
OC(c1ccccc1)(C(F)(F)F)C(O)(c1ccccc1)C(F)(F)F (centres undefined),77% (active),99% (active),94.4% (active),57,99% (active),89.2% (active),87% (active),99% (active),89.7% (active),57,99% (active),90.5% (active),76% (active),99% (active),81.6% (active),85% (active),99% (active),95.5% (active)
CN(C)CCCC1(c2ccccc2)SC(C)(C)c2ccc(Cl)cc21 (centres undefined),-36%,28%,15.3%,-4,7%,28.9%,0%,39%,44.2%,0,0%,-9.75%,-2%,11%,19.3%,11%,56%,66%
C#CC(CC(C)C)(CC(C)C)OC(=O)Nc1ccccc1,5%,95% (active),97.9% (active),1,97% (active),97.3% (active),4%,98% (active),98.1% (active),3,96% (active),97.7% (active),3%,94% (active),97.5% (active),-6%,95% (active),97.3% (active)
Clc1ccccc1/C=C/c1nccc2ccccc12,15%,98% (active),94.1% (active),-1,99% (active),60.2%,18%,98% (active),72.3% (active),15,98% (active),15.1%,64%,99% (active),88.5% (active),1%,98% (active),94.2% (active)
